Experimental data published in PubChem BioAssay (NCATS).
Where “and” joins values, the source holds several entries; their conditions need not be identical. Equal values may be shown once. Results filed as inconclusive are left out. Entries that show only a call come without a potency. Calls of active or inactive are those of the source. Unless noted, the call rests on the fitted dose curve; in most records, active means well fitted curve in the direction sought with a large enough effect; inconclusive means small, poorly fitted or top-dose-only effect, or another doubt; inactive means no such curve, though single readings can be large; an effect the other way counts as inactive or inconclusive. Non-standard residues stand in square brackets, D forms with d. Residues, ends and D or L forms follow the SMILES beside them. *: point of attachment. Sta = CC(C)C[C@H](N)[C@@H](O)CC(=O)O; Isovaleryl = CC(C)CC(=O)*

Legend:
[1] = qHTS profiling of the MIPE4 collection as inhibitors of Plasmodium falciparum (HB3) proliferation (AID 743347; call rule not given here); conditions: P. falciparum HB3 in erythrocytes, SYBR Green DNA, 72 h; at 28.5 µM (top of the series) unless noted
Summary of the method: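 Parasite DNA was quantified by SYBR Green I fluorescence (ex 485, em 535 nm) after overnight lysis in saponin/Triton buffer at room temperature. Cultures at 0.3% parasitemia and 2.5% hematocrit were first exposed to compound for 72 h at 37 C; signals were normalised to artemisinin (0.29 uM) and vehicle wells.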

[2] = High-throughput drug toxicity screening in the BPDCN cell line Gen2.2 (AID 1224824; call rule not given here;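 further: cells exposed to compounds for 48 h before reading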); conditions: Gen2.2 BPDCN cells; at 45.8 µM (top of the series) unless noted
Summary of the method: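 Gen2.2 cells, 500 per well in phenol red-free RPMI with 10% FBS, exposed to compounds 48 h at 37 C, 5% CO2; viability by CellTiter-Glo luminescence. Percent activity scaled to DMSO (100%) and 9.2 uM bortezomib final (0%).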

[3] = High-throughput drug toxicity screening in the BPDCN cell line Cal-1 (AID 1224825; call rule not given here); conditions: Cal-1 BPDCN cell viability, qHTS; at 45.8 µM (top of the series) unless noted
Summary of the method: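 CellTiter-Glo luminescence after 48 h compound exposure; percent activity scaled with DMSO as 100% and bortezomib (9.2 uM final) as 0%. Cal-1 cells seeded at 500/well in RPMI, 10% FBS, no phenol red.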

[4] = qHTS assay for measurement of the activity of small molecule inhibitors on Zika virus induced Caspase-3 activity in human iPSC derived neural progenitor cells (hNPCs) (AID 1224857); conditions: hNPCs ZIKV-induced caspase-3/7, Caspase-Glo luminescence, 6 h; series mostly up to 45.7 µM; further: nearly all actives have a fitted effect of over 65% in size; further: potency means the concentration at half of the fitted maximal effect
Summary of the method: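 Quantitative HTS format: human iPSC neural progenitors, 1 h compound pretreatment, ZIKV 2 FFU/cell for 6 h at 37 C. Percent inhibition derived from luminescent caspase-3/7 signal between uninfected and infected controls.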

[5] = qHTS assay for measurement of the activity of small molecule inhibitors on Zika virus induced Caspase-3 activity in human astrocytoma cells (AID 1224859); conditions: SNB-19 ZIKV-induced caspase-3/7, luminescence, 6 h; series mostly up to 45.7 µM; further: potency means the concentration at half of the fitted maximal effect
Summary of the method: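 Readout is luminescence from Caspase-Glo 3/7 added after a 6 h ZIKV infection (2 FFU/cell) of compound-pretreated (1 h) SNB-19 cells; data expressed as % inhibition versus uninfected and infected wells.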

[6] = qHTS Screen of the MIPE 4.0 Collection Against Ewings Sarcoma (RDES) (AID 1259252); conditions: RD-ES Ewing sarcoma viability, CellTiter-Glo, 48 h; series mostly up to 45.8 µM; further: nearly all actives have a fitted effect of over 35% in size; further: potency means the concentration at half of the fitted maximal effect
Summary of the method: (§1)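 Viability screen: 48 h incubation at 37C, 95% humidity, 5% CO2 with serially titrated compound, followed by CellTiter-Glo readout.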

[7] = qHTS Screen of the MIPE 4.0 Collection Against Ewings Sarcoma (TC71) (AID 1259253); conditions: TC71 Ewing sarcoma viability, CellTiter-Glo, 48 h; series mostly up to 45.8 µM; further: nearly all actives have a fitted effect of over 40% in size; further: potency means the concentration at half of the fitted maximal effect
Summary of the method: as §1

[8] = qHTS Screen of the MIPE 4.0 Collection Against Ewings Sarcoma (EW8) (AID 1259255); conditions: EW8 Ewing sarcoma viability, CellTiter-Glo, 48 h; series mostly up to 45.8 µM; further: nearly all actives have a fitted effect of over 35% in size; further: potency means the concentration at half of the fitted maximal effect
Summary of the method: as §1

[9] = qHTS Screen of the MIPE 4.0 Collection Against Ewings Sarcoma (TC32) (AID 1259256); conditions: TC32 Ewing sarcoma viability, CellTiter-Glo, 48 h; series mostly up to 45.8 µM; further: nearly all actives have a fitted effect of over 45% in size; further: potency means the concentration at half of the fitted maximal effect
Summary of the method: as §1

[10] = qHTS assay to identify small molecule inhibitors of chordoma cells - UCH-1 (AID 1259355); conditions: UCH-1 chordoma viability, CellTiter-Glo, 48 h, combination, with auranofin plus four topoisomerase inhibitors; series mostly up to 46.1 µM; further: nearly all actives have a fitted effect of over 55% in size; further: potency means the concentration at half of the fitted maximal effect
Summary of the method: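 Screening used approved and investigational drugs in 15-point titration against 800 seeded cells per well. A fixed combination of auranofin with camptothecin, doxorubicin, rubitecan and topotecan followed compound addition, and growth was scored by CellTiter-Glo after 48hr.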

SMILES | growth, % of control [1] | cell viability, % of control (lower = more cytotoxic) [2] | viability (% of control) [3] | Potency [4] | Potency [5] | Potency [6] | Potency [7] | Potency [8] | Potency [9] | Potency [10]
Clc1ccc2c(N3CCN(CCCN4CCN(c5ccnc6cc(Cl)ccc56)CC4)CC3)ccnc2c1 | 14.1% [at 9.64 µM] | 88.7% [at 23.2 µM] | 112% [at 23.2 µM] | inactive | inactive | inactive | inactive | inactive | inactive | 
Nc1cccc2c1CN(C1CCC(=O)NC1=O)C2=O (configuration not stated) | 108% [at 57.5 µM] | 178% [at 92.2 µM] | 101% [at 92.2 µM] | inactive | inactive | inactive |  | inactive | inactive | inactive
CCCCc1ccc2nc(NC(=O)OC)[nH]c2c1 | 27.6% | 47.1% | 13.4% | inactive | inactive | 10.5 nM (active) | 18.7 nM (active) | 9.3 nM (active) | inactive | 
CC(C)C[C@H](NC(=O)[C@H](Cc1ccccc1)NC(=O)c1cnccn1)B(O)O | 3.13% | 3.61% | 3.36% | inactive | inactive | 33.2 nM (active) | 41.8 nM (active) | 16.6 nM (active) | 37.2 nM (active) | 12.6 nM (active) and 6.3 nM (active)
Nc1ncn([C@H]2C[C@H](O)[C@@H](CO)O2)c(=O)n1 | 81.1% | 125% | 47.1% | inactive | inactive | 418 nM (active) | 2350 nM (active) |  |  | 
CN(C)CCc1c[nH]c2ccc(Cn3cncn3)cc12 | 99.9% | 102% | 54.2% | inactive | inactive | inactive | inactive | inactive | inactive | 
CCC(C)(Oc1ccc(C2(c3ccc(OC(C)(CC)C(=O)O)cc3)CCCCC2)cc1)C(=O)O (configuration not stated) | 107% | 148% | 136% | inactive | inactive | inactive | inactive | inactive | inactive | inactive
O=P(O)(O)C(O)(Cn1ccnc1)P(=O)(O)O |  | 109% [at 23.2 µM] | 108% [at 23.2 µM] | inactive | inactive | inactive | inactive | inactive | inactive | inactive
CC(C)CC(=O)N[C@H](C(=O)N[C@H](C(=O)N[C@@H](CC(C)C)[C@@H](O)CC(=O)N[C@@H](C)C(=O)N[C@@H](CC(C)C)[C@@H](O)CC(=O)O)C(C)C)C(C)C (Isovaleryl-VV[Sta]A[Sta]-OH) | 64.1% | 72.5% | 39.4% | inactive | inactive | inactive |  | inactive | inactive | inactive
CN1C(C(=O)Nc2ccccn2)=C(O)c2sccc2S1(=O)=O |  | 40.6% | 90.4% | inactive | inactive | 5900 nM (active) |  | inactive | inactive | 
CCOC(=O)C1=C[C@@H](OC(CC)CC)[C@H](NC(C)=O)[C@@H](N)C1 |  | 152% | 106% | inactive | inactive | inactive |  | inactive | inactive | inactive
CCN(CC)CCOc1ccc(Nc2ncc3cc(-c4c(Cl)cccc4Cl)c(=O)n(C)c3n2)cc1 | 4.26% | 4.53% | 2.59% | inactive | inactive | 1870 nM (active) | 3320 nM (active) | 235 nM (active) | 2640 nM (active) | 
CCCCC(CC)COC(=O)C(C#N)=C(c1ccccc1)c1ccccc1 (configuration not stated) | 7.29% | 157% | 112% | inactive | inactive | inactive | inactive | inactive | inactive | inactive
Cc1ccc(Nc2nccc(N(C)c3ccc4c(C)n(C)nc4c3)n2)cc1S(N)(=O)=O |  | 355% | 62.5% | inactive | inactive | 11800 nM (active) |  | inactive | inactive | 
CNC[C@@H](O)[C@@H](O)[C@H](O)[C@H](O)CO | 75.9% | 216% | 115% | inactive | inactive | inactive | inactive | inactive | inactive | 
Cc1cc2cc3c(C)cc(=O)oc3c(C)c2o1 | 76.7% | 16.3% | 8.43% | inactive | inactive | 7430 nM (active) | 11800 nM (active) |  | 16600 nM (active) | 
CCCS(=O)c1ccc2nc(NC(=O)OC)[nH]c2c1 (configuration not stated) |  | 32.3% | 13.7% | 10 µM (active) and 16.6 µM (active) | 20900 nM (active) | 20900 nM (active) |  | 20900 nM (active) | 23500 nM (active) | 
CCN(CC)C(=S)SSC(=S)N(CC)CC | 64.3% | 6.77% | 3.25% | 10 µM (active) | inactive | 118 nM (active) | 13.2 nM (active) | 18.7 nM (active) | inactive | inactive
Cc1cc(C2CCCCC2)n(O)c(=O)c1 | 9.38% | 17% | 5.31% | inactive | inactive |  | 5260 nM (active) | 14800 nM (active) | 2640 nM (active) | inactive
NNc1nncc2ccccc12 | 95.2% | 166% | 104% | inactive | inactive | inactive |  | inactive | inactive | inactive
Cc1cccc(CN2CCN(C(c3ccccc3)c3ccc(Cl)cc3)CC2)c1 (configuration not stated) | 9.08% | 156% | 94% | inactive | inactive | 20900 nM (active) |  |  | 13200 nM (active) | inactive
